Test results as given in PubChem BioAssay (NCI).
Compounds without any hit were thinned out: in the full panel of roughly 83,000, 20% have a hit.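 Step 1: grow cells in 96-well plates. Step 2: add test compound at a single concentration. Step 3: incubate 48 h. Step 4: record percent growth.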 Values without a mark were called inactive. The source made the active and inactive calls. Rule for the calls: active = growth percent below 10; inactive = the rest.

test system: HL-60(TB) leukemia; experiment: NCI-60 one-dose screen, 48 h (100 = growth as untreated, 0 = no growth, -100 = all killed); conditions: 10 µM unless noted

| SMILES | growth |
| --- | --- |
| CC(C)CSc1nc(NCCc2c[nH]c3ccccc23)c(C#N)c(-c2ccc(F)cc2)n1 | 49.7% |
| COC(=O)c1cc(C(=O)C(Br)Br)n2c1ccc1c3ccccc3ccc12 | 76.2% |
| COc1ccc(-c2nc3ccccc3n2CC(=O)N=Nc2c(O)[nH]c3ccc(OC)cc23)cc1 | 37.6% |
| CCOC(=O)C1=C(N)N(c2ccccc2)C2=C(C(=O)CC(C)(C)C2)C1c1ccccc1OC (stereo not given) | 99.2% |
| O=C(c1ccccc1)c1ccc2nc(-c3cccc(Cl)c3)[nH]c2c1 | 97.6% |
| CCOC(=O)COc1c(OC)c(OC)cc2oc(-c3cccc(C(=O)Nc4ccc(Cl)cc4)c3)cc(=O)c12 | 97.6% |
| O=C(NN1C(=O)/C(=C/C=C/c2ccc([N+](=O)[O-])o2)SC1=S)c1ccc(O)cc1 | -41.8% (active) |
| C#C[C@]1(O)CC[C@H]2[C@@H]3CC=C4c5sc(-c6ccc(O)c(O)c6)nc5CC[C@]4(C)[C@H]3CC[C@@]21C | -54.1% (active) |
| O=C(CSc1nc2ccccc2c(=O)[nH]1)NCCN1CCCCC1 | 94.4% |
| Cc1cc(C)nc(NS(=O)(=O)c2ccc(N/C(N)=N/c3nccc(-c4cccs4)n3)cc2)n1 | 1.77% (active) |
| CCCCNC(=S)Nc1ccc(OCc2nc3ccc(Cl)cc3[nH]2)cc1 | 13% |
| CC1(C)CC[C@]2(C(=O)O)CC[C@]3(C)C(=CCC4[C@@]5(C)C[C@@H](O)[C@@H]6OC(c7ccccc7F)OC[C@@]6(C)C5CC[C@]43C)C2C1 (stereo not given in full) | 2.91% (active) |
| CN(C)c1ccc(/C=C/c2n(Cc3ccc4ccccc4c3)c3ccccc3[n+]2Cc2ccc3ccccc3c2)cc1 | -47.1% (active) |
| C=Cn1cc(C(=O)O)c(=O)c2cc(F)c(N3CCN(c4nccc(-c5nccs5)n4)CC3)cc21 | -24.7% (active) |
| O=C1NC(=NC23CC4CC(CC(C4)C2)C3)N/C1=C\c1ccc2ncsc2c1 | -16.1% (active) |
| CCOC(=O)C1=C(N)N(c2ccccc2)C2=C(C(=O)CC(C)(C)C2)C1c1ccc([N+](=O)[O-])cc1 (stereo not given) | 92.9% |
| O=C(CSc1nnc(-c2c[nH]c3ccccc23)n1-c1ccccc1)Nc1ccc(C(=O)/C=C/c2ccc(Br)cc2)cc1 | 83.2% |
| CC1=C2C(=C[C@@](C)(CO)[C@@H]2O)/C(=N\N)[C@](C)(O)C12CC2 | -22.1% (active) |
| Cc1ccc(C(SCCNCc2cc(N(C)C)ccn2)(c2ccccc2)c2ccccc2)cc1 | -40.9% (active) |
| O=C1NC(=S)/C(=C/c2cn(-c3ccccc3)nc2-c2ccccc2)S1 | 21% |

| SMILES | growth |
| --- | --- |
| CN(C)CCn1c2ccccc2c2nc3cc4ccccc4cc3nc21 | -51.2% (active) |
| CS(=O)(=O)Nc1cncc(-c2ccc3ncnc(NCc4ccccc4)c3c2)c1 | 54.6% |
| Oc1ccc(Cl)c(Nc2ncnc3c2cnn3CC(Cl)c2ccc(Br)cc2)c1 (stereo not given) | 80.5% |
| COc1cc(-c2nc3cc(Cl)c(Cl)cc3[nH]2)ccc1OCc1nnc(-c2ccc(Br)cc2)o1 | -62% (active) |
| COc1cc2c(cc1OC)/C(=C\c1sc(Nc3ccc(O)cc3)nc1O)C(C(=O)O)=N2 | -17.5% (active) |
| COc1cc2oc(-c3cccc(NC(=O)[C@H](Cc4ccccc4)NC(=O)OC(C)(C)C)c3)cc(=O)c2c(OC)c1OC | 22.9% |
| COc1cnc2c(c1)C(=O)c1c-2n(CCCNCCO)c(=O)c2cc(OC)c(OC)cc12 | 61.3% |
| C#CCOc1cc(N(CC)CC)ccc1C(C(=O)NC(C)(C)C)N(C(=O)C1CCc2cc(F)ccc2O1)c1ccc(Br)cc1 (stereo not given) | 44.7% |
| N/N=C(\N)c1c(N)nc(=S)[nH]c1-c1ccc(Cl)cc1Cl | 89.1% |
| CC1=N/C(=C\c2ccc(N(C)C)cc2)C(=O)N1CCc1ccc(S(N)(=O)=O)cc1 | 102% |
| CC(=O)Nc1ccc(S(=O)(=O)Nc2ccc(-c3ccc4c(c3)NC(=O)/C4=C\c3ccc[nH]3)cc2)cc1 | 84.2% |
| COc1cc2c(c(OC)c1OC)C(=O)CC(c1cccc(NC(=O)[C@@H](N)CC(C)C)c1)O2 (stereo not given in full) | 96.6% |
| Brc1ccc(/C=N/Nc2ncnc3sc4c(c23)CCN(Cc2ccccc2)C4)cc1 | 19.9% |
| O=C1CCC(N2Cc3cc(NC(=O)COc4ccccc4)ccc3C2=O)C(=O)N1 (stereo not given) | 6.3% (active) |
| C=C1CC[C@@H]2[C@]3(C)COC(c4cn[nH]c4-c4cccc(Cl)c4)O[C@@H]3CC[C@@]2(C)[C@@H]1C/C=C1/C(=O)OCC1O (stereo not given in full) | -15.1% (active) |
| COc1ccc(N=Nc2c(N)nn3c(-c4ccc(F)cc4)ccnc23)cc1 | 95.3% |
| Cc1ccc(C(=O)C[n+]2cccc3c4ccccc4ccc32)cc1 | 1.77% (active) |
| Cc1ccn2c(C(=O)c3ccccc3)cc(-c3cc(-c4ccc(N(C)C)cc4)c(C#N)c(N)n3)c2c1 | 95.1% |
| Cc1c(C(=O)NNC(=O)c2ccc(Cl)cc2)nnn1-c1ccc(Cl)cc1 | 100% |
| COc1ccc(NC(=O)CSc2nnc(-c3ccc(-c4nc5ccccc5[nH]4)cc3)o2)cc1 | 43.5% |
